The source made the active and inactive calls. Unless noted, no rule for the calls is given here.
How the values were obtained:
[1] = HepG2 liver cancer cell viability effects, profiling panel, resazurin fluorescence, 24 h, PK04 Diversity Set (AID 1172); details: higher = more signal
[2] = basal S. cerevisiae growth modulation, no modifier, primary screen, OD600, strain BY4716, 24 h, basal condition (AID 1173); details: OD600, 24 h, higher = more signal, called active from +8 up or from −8 down
[3] = MM1S myeloma cell viability, profiling panel, resazurin fluorescence, basal, 24 h, PK04 Diversity Set (AID 1174); details: higher = more signal, called active from +8 up or from −8 down;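 also: MM1S multiple myeloma cell line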
[4] = biological target: Dihydroorotate dehydrogenase (quinone), mitochondrial (Plasmodium falciparum (isolate 3D7)) (UniProt Q08210); assay: PfDHODH enzyme inhibitors, primary screen, biochemical, C-terminal His tag, absorbance 600 nm (AID 1175); details: DCIP absorbance 600 nm, higher = more signal, called active from +8 up or from −8 down;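 also: recombinant parasite enzyme with a five histidine tag at its C terminus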
Chain of Dihydroorotate dehydrogenase (quinone), mitochondrial (Plasmodium falciparum (isolate 3D7)) (Q08210 whole entry, looked up): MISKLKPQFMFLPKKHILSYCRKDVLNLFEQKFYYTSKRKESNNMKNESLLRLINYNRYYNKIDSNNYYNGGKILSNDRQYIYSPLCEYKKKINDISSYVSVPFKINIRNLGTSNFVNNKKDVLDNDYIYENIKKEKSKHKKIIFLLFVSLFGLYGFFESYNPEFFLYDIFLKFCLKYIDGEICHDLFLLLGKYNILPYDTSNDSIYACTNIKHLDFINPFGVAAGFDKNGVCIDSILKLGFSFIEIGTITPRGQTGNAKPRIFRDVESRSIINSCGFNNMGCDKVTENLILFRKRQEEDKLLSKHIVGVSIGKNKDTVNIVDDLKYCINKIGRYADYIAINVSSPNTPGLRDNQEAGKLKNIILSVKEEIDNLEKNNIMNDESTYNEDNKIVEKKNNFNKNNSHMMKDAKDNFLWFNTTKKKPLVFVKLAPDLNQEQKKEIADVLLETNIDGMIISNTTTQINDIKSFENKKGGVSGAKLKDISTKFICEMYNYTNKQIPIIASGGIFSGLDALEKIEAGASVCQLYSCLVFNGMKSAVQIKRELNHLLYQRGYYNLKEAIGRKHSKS

[5] = P. aeruginosa biofilm formation inhibitors, primary screen, strain PAO1, LB-PBS medium, absorbance 600 nm (AID 1176); details: P. aeruginosa PAO1 growth/biofilm, A600, 12 h; higher = more signal
[6] = S. cerevisiae RM11-1a growth modifiers, primary screen, strain RM11-1a, OD600, basal, 24 h (AID 1177); details: OD600, 24 h, higher = more signal, called active from +8 up or from −8 down;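 also: cultures grown under basal conditions with no added stressor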
[7] = E. coli acrAB mutant growth effects, primary screen, E. coli filamentation inducers, strain DRC39, OD650, 24 h (AID 1178); details: higher = more signal, called active from +8 up or from −8 down;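 also: growth measured as culture turbidity by optical density at 650 nm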
[8] = E. coli acrAB mutant growth effects, primary screen, E. coli filamentation inducers, strain DRC39, OD650, 48 h (AID 1179);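 also: screen aims at cell division blockers that make cells filament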; details: E. coli DRC39 delta-acrAB growth, higher = more signal, called active from +8 up or from −8 down
[9] = RPMI8226 myeloma cell viability, profiling panel, resazurin fluorescence, basal, 24 h, PK04 Diversity Set (AID 1180); details: higher = more signal;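 also: RPMI8826 multiple myeloma cell line at 5000 cells per well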
[10] = biological target: E3 ubiquitin-protein ligase XIAP (Homo sapiens) (UniProt P98170); assay: XIAP binders, primary screen, biophysical, small-molecule microarray, fluorescence 635 nm (AID 1181); details: small-molecule microarray binding, higher = more signal;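 also: score merges 667 nm emission and signal to noise over triplicate slides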
Chain of E3 ubiquitin-protein ligase XIAP (Homo sapiens) (P98170 whole entry, looked up): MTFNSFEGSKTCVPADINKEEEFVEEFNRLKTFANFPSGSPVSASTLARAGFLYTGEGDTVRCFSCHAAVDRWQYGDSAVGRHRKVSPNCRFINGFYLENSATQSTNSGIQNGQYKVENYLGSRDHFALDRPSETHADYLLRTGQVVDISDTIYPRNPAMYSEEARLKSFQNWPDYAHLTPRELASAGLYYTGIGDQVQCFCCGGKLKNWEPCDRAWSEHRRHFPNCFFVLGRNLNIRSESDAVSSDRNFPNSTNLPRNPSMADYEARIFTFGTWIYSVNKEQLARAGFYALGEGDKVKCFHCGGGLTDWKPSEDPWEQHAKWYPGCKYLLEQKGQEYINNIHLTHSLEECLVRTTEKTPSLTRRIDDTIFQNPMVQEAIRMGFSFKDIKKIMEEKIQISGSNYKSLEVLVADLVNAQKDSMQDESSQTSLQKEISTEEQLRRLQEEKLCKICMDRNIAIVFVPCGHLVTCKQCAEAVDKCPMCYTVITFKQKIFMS

[11] = system: XIP peptide (Xip251-270) binding; assay: small-molecule binders of XIP peptide, primary screen, biochemical, small-molecule microarray, fluorescence 635/667 nm, 0.1 µg/mL protein (AID 1182); details: fluorescent protein binding, 635 nm, higher = more signal, called active from +8 up or from −8 down
[12] = system: XIP peptide (Xip251-270); assay: small-molecule binders of XIP peptide, primary screen, biochemical, small-molecule microarray, fluorescence 635/667 nm, 0.5 µg/mL protein (AID 1183); details: small-molecule microarray binding, fluorescence 635 nm; higher = more signal
[13] = Plasmodium falciparum growth inhibition, primary screen, strain 3D7, DAPI fluorescence, 100 nL (AID 1184);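 also: parasites grown inside human red blood cells in medium with human serum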; details: P. falciparum 3D7 growth, 3 d, higher = more signal
[14] = biological target: Homeobox protein Hox-A13 (Mus musculus) (UniProt Q62424); assay: inhibitors of HoxA13-DNA binding, primary screen, biochemical, fluorescence polarization, labeled oligonucleotide (AID 1185); details: 15 min, higher = more signal, called active from +8 up or from −8 down
Chain of Homeobox protein Hox-A13 (Mus musculus) (Q62424 whole entry, looked up): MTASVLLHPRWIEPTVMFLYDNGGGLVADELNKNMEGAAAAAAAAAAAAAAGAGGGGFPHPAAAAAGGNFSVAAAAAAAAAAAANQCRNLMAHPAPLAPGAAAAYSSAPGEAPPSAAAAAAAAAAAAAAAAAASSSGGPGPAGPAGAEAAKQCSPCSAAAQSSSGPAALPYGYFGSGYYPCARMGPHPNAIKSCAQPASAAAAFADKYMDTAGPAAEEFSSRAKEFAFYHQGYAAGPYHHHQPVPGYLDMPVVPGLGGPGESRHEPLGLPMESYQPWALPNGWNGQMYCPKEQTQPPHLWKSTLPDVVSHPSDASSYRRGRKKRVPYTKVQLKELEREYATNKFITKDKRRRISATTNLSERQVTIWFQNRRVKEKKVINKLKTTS

[15] = inhibitors of hydroxyurea-induced Chk1 phosphorylation, primary screen, imaging, HeLa, phospho-Chk1 antibody, percent positive cells (AID 1186); details: hydroxyurea-induced phospho-Chk1 immunofluorescence imaging, higher = more signal
[16] = inhibitors of hydroxyurea-induced Chk1 phosphorylation, primary screen, imaging, HeLa, phospho-Chk1 nuclear intensity (AID 1187); details: hydroxyurea-induced phospho-Chk1 immunofluorescence imaging, higher = more signal

| Compound | z-score [1] | z-score [2] | z-score [3] | composite z-score [4] | z-score [5] | z-score [6] | z-score [7] | z-score [8] | z-score [9] | composite z-score [10] | composite z-score [11] | composite z-score [12] | z-score [13] | z-score [14] | z-score [15] | z-score [16] |
| --- | --- | --- | --- | --- | --- | --- | --- | --- | --- | --- | --- | --- | --- | --- | --- | --- |
| COC(=O)[C@@]1(Cc2ccccc2)N=C(c2ccc(OCCCO)cc2)O[C@H]1c1ccccc1N=[N+]=[N-] | -0.914 | 0.0975 (inactive) | -2.58 (inactive) | 0.0308 (inactive) | 1.49 (inactive) | 1.57 (inactive) | 0.368 (inactive) | 0.752 (inactive) | -2.93 | 0.723 | 0.856 (inactive) | 0.887 | -2.27 | 0.459 (inactive) | -0.48 (inactive) | -0.775 (inactive) |
| CCC[C@@H]1C=C(C(=O)O)[C@H](c2ccc(C)cc2)N1S(=O)(=O)c1ccc(C)cc1 | -0.795 | 0.0188 (inactive) | -0.522 (inactive) | -0.0451 (inactive) | 0.89 (inactive) | -0.213 (inactive) | -0.591 (inactive) | 0.0595 (inactive) | -2.01 | 0.22 | -0.0617 (inactive) | 0.884 | 0.977 | -3.27 (inactive) | 0.941 (inactive) | 1.34 (inactive) |
| CCCCC=C[C@@H](NC(=O)c1ccco1)c1ccccc1 | 1 | 1.42 (inactive) | 0.356 (inactive) | 0.559 (inactive) | -0.126 (inactive) | 0.846 (inactive) | 0.358 (inactive) | 0.815 (inactive) | 0.223 | -0.123 | 0.193 (inactive) | 0.511 | -1.19 | -0.806 (inactive) | -0.164 (inactive) | -0.7 (inactive) |
| C=C(CCCC)C(=O)CC[C@H](OC(=O)c1cccnc1)c1cccc(OCCO)c1 | -0.53 | 0.704 (inactive) | -1.29 (inactive) | -0.455 (inactive) | -0.21 (inactive) | 1.7 (inactive) | 0.477 (inactive) | 0.262 (inactive) | -2.01 | -0.0582 | 0.179 (inactive) | 0.143 | -3.03 | -4.56 (inactive) | -0.296 (inactive) | -0.249 (inactive) |
| CCOC(=O)C[C@H]1[C@H](OC(=O)Cc2ccc3c(c2)OCO3)[C@@H](NC(=O)c2ccc(-c3ccccc3)cc2)c2cc(OCCCO)ccc2N1C(=O)c1ccccc1 | 0.0575 | 0.188 (inactive) | 0.106 (inactive) | -0.0887 (inactive) | 0.608 (inactive) | 0.412 (inactive) | 1.02 (inactive) | 1.16 (inactive) | -0.264 | -0.17 | -0.238 (inactive) | 0.729 | -1.77 | -1.88 (inactive) | -0.467 (inactive) | -0.214 (inactive) |
| Cc1ccc(S[C@]2(C(=O)NC3CC3)CC(=O)N(C3CCCCC3)[C@@H]2c2ccc(CO)cc2I)cc1 | 0.57 | -0.134 (inactive) | -0.232 (inactive) | 1.44 (inactive) | 0.475 (inactive) | 0.537 (inactive) | 0.738 (inactive) | 0.377 (inactive) | -1.54 | -0.13 | 1.01 (inactive) | 0.784 | -1.34 | -4.11 (inactive) | -0.0105 (inactive) | 0.06 (inactive) |
| [N-]=[N+]=NCc1ccccc1C[C@]1(C(=O)NCC(O)CO)N=C(c2ccc(OCCCO)cc2)O[C@H]1c1ccccc1N=[N+]=[N-] (stereo partly drawn) | 0.207 | 0.664 (inactive) | -0.403 (inactive) | 1.83 (inactive) | 0.208 (inactive) | 2.8 (inactive) | 1.22 (inactive) | 0.0128 (inactive) | -0.986 | -0.0057 | -0.188 (inactive) | 0.0926 | -2.25 | -3.25 (inactive) | -0.985 (inactive) | -1.52 (inactive) |
| C=CCNC(=O)[C@H]1[C@@H]2C(=O)O[C@@H](c3ccccc3)[C@@H](c3ccccc3)N2[C@@H](c2ccc(O)cc2)[C@]12C(=O)N(C(=O)OCCOC)c1ccc(C#CCCO)cc12 | -0.37 | -0.385 (inactive) | 0.695 (inactive) | 1.12 (inactive) | 0.104 (inactive) | 0.681 (inactive) | 0.261 (inactive) | 0.69 (inactive) | 0.665 | -0.272 | 0.855 (inactive) | 0.72 | -0.353 | -3.9 (inactive) | -0.537 (inactive) | -0.532 (inactive) |
| COCC(=C=CC[C@H](O)c1ccc(OCCO)cc1)C[C@H](O)c1cc(Cl)cc(Cl)c1O | 0.751 | -18 (active) | 0.668 (inactive) | -4.37 (inactive) | 0.354 (inactive) | -22.1 (active) | 1.43 (inactive) | 1.27 (inactive) | 0.708 | 0.0724 | 0.423 (inactive) | 0.161 | -1.55 | -4.13 (inactive) | -0.559 (inactive) | 0.56 (inactive) |
| COC(=O)C[C@@H]1C[C@H](C)[C@]2(O1)C(=O)N(Cc1ccccc1)c1ccc(NC(C)=O)cc12 | -0.873 | -1.15 (inactive) | -1.19 (inactive) | 0.281 (inactive) | -0.0582 (inactive) | 0.0057 (inactive) | -0.768 (inactive) | -1.33 (inactive) | -0.888 | 0.123 | -0.16 (inactive) | 0.295 | -1.78 | -3.77 (inactive) | -0.139 (inactive) | -0.194 (inactive) |
| COc1ccc(C#Cc2ccc3c(c2)[C@]2(C(=O)N3)[C@H](c3ccc(O)cc3)N3[C@H](c4ccccc4)[C@H](c4ccccc4)OC(=O)[C@H]3[C@@H]2C(=O)N2CCCCCCC2)cc1 | -0.527 | -1.15 (inactive) | 0.0901 (inactive) | -1.4 (inactive) | 1.44 (inactive) | -0.404 (inactive) | -0.525 (inactive) | -0.469 (inactive) | 0.326 | 0.536 | 0.59 (inactive) | 0.644 | -2.08 | 3.13 (inactive) | -0.184 (inactive) | -0.0916 (inactive) |
| O=C(O)[C@H]1C[C@H]2C(=O)NCC(=O)N2[C@H]1c1ccc(O)cc1 | 1.46 | -1.25 (inactive) | 0.866 (inactive) | -0.592 (inactive) | 0.0904 (inactive) | -0.804 (inactive) | 1.49 (inactive) | 1.51 (inactive) | 0.839 | -0.211 | 0.267 (inactive) | -0.212 | 0.137 | -0.43 (inactive) | 0.0056 (inactive) | 0.0301 (inactive) |
| [N-]=[N+]=Nc1ccccc1[C@@H]1OC(c2ccc(OCCCO)cc2)=N[C@]1(CCS(=O)(=O)c1ccccc1)C(=O)N1CCOCC1 | -0.167 | 0.907 (inactive) | -0.638 (inactive) | 1.56 (inactive) | 0.507 (inactive) | 1.9 (inactive) | -0.311 (inactive) | 0.0945 (inactive) | -1.19 | 0.182 | 1.12 (inactive) | 0.731 | -2.09 | -1.96 (inactive) | 0.0445 (inactive) | 0.143 (inactive) |
| COCCOC(=O)N1C(=O)[C@@]2(c3cc(C#CCC(C(=O)OC)C(=O)OC)ccc31)[C@H](C(=O)N1CCN(c3ncccn3)CC1)[C@H]1C(=O)O[C@H](c3ccccc3)[C@H](c3ccccc3)N1[C@@H]2c1ccc(OCCO)cc1 | 1.36 | 0.539 (inactive) | 0.724 (inactive) | -0.432 (inactive) | 3.48 (inactive) | 1.84 (inactive) | 0.272 (inactive) | 0.106 (inactive) | 1.32 | 0.0838 | 0.262 (inactive) | 0.698 | -2.22 | 2.45 (inactive) | -0.576 (inactive) | -0.833 (inactive) |
| O=C1O[C@@H](c2ccccc2)[C@@H](c2ccccc2)N2[C@@H](c3ccc(OCCO)cc3)[C@]3(C(=O)Nc4ccc(C#CC5=CCCCC5)cc43)[C@@H](C(=O)O)[C@H]12 | 0.332 | -0.734 (inactive) | -1.5 (inactive) | -13.5 (active) | 2.07 (inactive) | 1.44 (inactive) | 0.448 (inactive) | 0.0447 (inactive) | -1.43 | 0.104 | 0.383 (inactive) | 0.504 | 0.287 | -3.99 (inactive) | 0.419 (inactive) | 0.542 (inactive) |
| C=C(COC)C(=O)CC[C@@H](OC(=O)c1cccnc1)c1ccc(CO)o1 | 0.114 | -0.0873 (inactive) | 0.78 (inactive) | -0.604 (inactive) | 0.649 (inactive) | -0.318 (inactive) | 0.831 (inactive) | 0.555 (inactive) | 0.807 | -0.0802 | 0.457 (inactive) | 0.496 | -0.469 | -4.3 (inactive) | 0.201 (inactive) | 0.679 (inactive) |
| CN1CCC(CCCO)=CC1c1ccc(CN2CCCC2)cc1 (stereo not drawn) | 0.106 | -1.33 (inactive) | -0.202 (inactive) | -0.27 (inactive) | 0.661 (inactive) | -0.0607 (inactive) | 0.0543 (inactive) | 0.201 (inactive) | -0.304 | 0.194 | 0.426 (inactive) | 0.506 | -1.18 | -2.07 (inactive) | 0.56 (inactive) | 0.903 (inactive) |
| CC(=CC1CCCCC1)[C@@H](NC(=O)c1ccc(C(F)(F)F)cc1)c1ccc(-c2ccccc2)cc1 | 0.0536 | 1.08 (inactive) | -0.549 (inactive) | -0.468 (inactive) | 1.31 (inactive) | 0.088 (inactive) | -1.16 (inactive) | -0.822 (inactive) | -0.18 | -0.115 | -0.138 (inactive) | -0.569 | -0.0178 | -1.48 (inactive) | 0.191 (inactive) | 0.498 (inactive) |

Reference: PubChem BioAssay
